PubChem BioAssay (EPA / NIEHS)
Values joined by “and” are separate entries in the source; they are usually repeats but may differ in a detail not shown here. Identical values can stand only once. Inconclusive results are not listed. Active and inactive are the calls of the source. How the source made its calls, unless noted: active means hit-call score of the fitted dose curve at least 0.9, where 1 is the maximum; inactive means score below 0.9.

How the values were obtained:
[1] = read-out: CD69, CD69 (gene 969); test: BSK_SAg_CD69: BioMAP Diversity Plus: SAg Assay for CD69 Biomarker Activity (AID 2283089); details: primary human HUVEC with PBMC; actives raise or lower the signal;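 on AC50: cell surface CD69 protein quantified by ELISA with fluorescence detection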
Outline: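 Primary human vascular co-culture (umbilical vein endothelium with peripheral blood mononuclear cells) exposed to test chemical for 24 h. CD69 levels quantified by fluorescence ELISA; DMSO served as negative control for bidirectional fitting.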

[2] = read-out: Monocyte Chemoattractant Protein-1 (MCP1), CCL2 (gene 6347); test: BSK_SAg_MCP1: BioMAP Diversity Plus: SAg Assay for Monocyte Chemoattractant Protein-1 (MCP1) Biomarker Activity (AID 2283090); details: primary human HUVEC with PBMC; actives raise or lower the signal
Outline: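 Values derive from bidirectional fitting of ELISA-measured MCP1 against DMSO controls. Readings were taken 24 h after dosing human vascular endothelial cells co-cultured with peripheral blood mononuclear cells under superantigen stimulation.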

[3] = read-out: E-selectin (Homo sapiens) (UniProt P16581); test: BSK_SAg_Eselectin: BioMAP Diversity Plus: SAg Assay for Eselectin Biomarker Activity (AID 2283091); details: primary human HUVEC with PBMC; actives raise or lower the signal
Outline: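 Human umbilical vein endothelial cells co-cultured with peripheral blood mononuclear cells, SAg system. E-selectin is measured by ELISA 24 h after dosing and fitted bidirectionally against DMSO. Cytotoxicity is checked by SRB staining of parallel cultures.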

[4] = read-out: Monokine induced gamma interferon (MIG), CXCL9 (gene 4283); test: BSK_SAg_MIG: BioMAP Diversity Plus: SAg Assay for Monokine induced gamma interferon (MIG) Biomarker Activity (AID 2283092); details: primary human HUVEC with PBMC; actives raise or lower the signal
Outline: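 Endothelial cells and PBMC were co-cultured, exposed to test chemicals, and sampled 24 h later. MIG was measured by ELISA, and responses were fitted in both directions relative to DMSO.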

[5] = BSK_SAg_PBMCCytotoxicity: PBMC Cytotoxicity Assessment in the BioMAP Diversity Plus: SAg Assay (AID 2283093); details: primary human HUVEC with PBMC;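 further: PBMC viability measured as Alamar Blue reduction fluorescence at 546/580 nm; fitted both ways against DMSO so a hit may be loss or gain of signal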;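 on AC50: PBMC superantigen activated with SEB plus TSST-1 one hour after compound addition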
Outline: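 Alamar Blue reduction (6 h, 546/580 nm) reports PBMC cytotoxicity after 90 h superantigen activation (SEB, TSST-1; 20 ng/mL final each) with 1 h compound pre-treatment. Gain or loss of signal fitted versus DMSO.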

[6] = read-out: Interleukin-8 (IL8), CXCL8 (gene 3576); test: BSK_SAg_IL8: BioMAP Diversity Plus: SAg Assay for Interleukin-8 (IL8) Biomarker Activity (AID 2283094); details: primary human HUVEC with PBMC; actives raise or lower the signal
Outline: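 HUVEC/PBMC co-culture, 24 h post-dose; IL-8 by ELISA. Gain or loss of signal fitted bidirectionally vs DMSO baseline.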

[7] = BSK_SAg_Proliferation: Cell Proliferation Assessment in the BioMAP Diversity Plus: SAg Assay (AID 2283095); details: primary human HUVEC with PBMC;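 further: relative cell number as total protein by SRB absorbance in sub-confluent culture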
Outline: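 HUVEC/PBMC co-culture, 96-well. TCA-fixed (10%), 0.1% SRB stain, A560 at 96 h. Protein content used as viability readout; bidirectional fitting vs DMSO control.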

[8] = BSK_SAg_SRB: Viability Assessment in the BioMAP Diversity Plus: SAg Assay (AID 2283096); details: primary human HUVEC with PBMC;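 further: cells read one day after compound addition; hits may be either gain or loss of signal compared with DMSO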
Outline: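 This overt-cytotoxicity endpoint quantifies protein in human endothelial/PBMC co-cultures at 24 h using SRB absorbance (560 nm) after trichloroacetic acid fixation. Values reflect signal change from the DMSO negative control, fitted bidirectionally.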

[9] = target: human CYP2C9, CYP2C9 (gene 1559) (UniProt P11712); test: NVS_ADME_hCYP2C9: NovaScreen (NVS) CYP450-related Enzyme Activity (ADME) Assay for human CYP2C9 (AID 2283108; active means hit-call score of the fitted dose curve at least 0.9, where 1 is the maximum)
human CYP2C9, CYP2C9 (gene 1559), sequence (P11712 whole entry, looked up): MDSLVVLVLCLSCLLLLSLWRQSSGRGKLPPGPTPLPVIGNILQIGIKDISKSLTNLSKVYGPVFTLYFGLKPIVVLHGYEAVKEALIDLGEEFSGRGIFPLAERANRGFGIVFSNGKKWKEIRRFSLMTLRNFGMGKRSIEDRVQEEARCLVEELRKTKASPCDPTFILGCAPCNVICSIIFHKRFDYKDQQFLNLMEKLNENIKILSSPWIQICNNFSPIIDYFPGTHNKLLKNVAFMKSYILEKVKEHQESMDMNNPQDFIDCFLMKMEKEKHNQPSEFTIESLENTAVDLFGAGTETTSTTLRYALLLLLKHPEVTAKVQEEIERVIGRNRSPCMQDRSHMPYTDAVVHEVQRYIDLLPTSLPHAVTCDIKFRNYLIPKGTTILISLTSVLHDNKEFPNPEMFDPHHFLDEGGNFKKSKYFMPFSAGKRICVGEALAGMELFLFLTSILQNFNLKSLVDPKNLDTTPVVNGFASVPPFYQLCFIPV
Outline: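 Cell-free assay of recombinant human CYP2C9 produced in Sf9 cells, with enzyme activity read by fluorescence intensity 0.75 h after compound addition. Loss of signal versus an acetonitrile negative control indicates inhibition. Primary screen used 10 uM in duplicate; actives were retested in concentration series.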

[10] = target: Cytochrome P450 2C19 (Homo sapiens) (UniProt P33261); test: NVS_ADME_hCYP2C19: NovaScreen (NVS) CYP450-related Enzyme Activity (ADME) Assay for human CYP2C19 (AID 2283113; active means hit-call score of the fitted dose curve at least 0.9, where 1 is the maximum;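 further: potency for inhibition seen as loss of fluorescent signal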)
Outline: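 Cell-free recombinant human CYP2C19 from insect cells, fluorescent substrate; activity read by fluorescence intensity 1 h after dosing. Primary screen in duplicate at 10 uM; actives retested in concentration series. Signal loss versus acetonitrile negative control.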

[11] = target: human CYP1A2, CYP1A2 (gene 1544) (UniProt P05177); test: NVS_ADME_hCYP1A2: NovaScreen (NVS) CYP450-related Enzyme Activity (ADME) Assay for human CYP1A2 (AID 2283102; active means hit-call score of the fitted dose curve at least 0.9, where 1 is the maximum;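 on AC50: potency for inhibition since loss of fluorescence marks reduced CYP1A2 activity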)
human CYP1A2, CYP1A2 (gene 1544), sequence (P05177 whole entry, looked up): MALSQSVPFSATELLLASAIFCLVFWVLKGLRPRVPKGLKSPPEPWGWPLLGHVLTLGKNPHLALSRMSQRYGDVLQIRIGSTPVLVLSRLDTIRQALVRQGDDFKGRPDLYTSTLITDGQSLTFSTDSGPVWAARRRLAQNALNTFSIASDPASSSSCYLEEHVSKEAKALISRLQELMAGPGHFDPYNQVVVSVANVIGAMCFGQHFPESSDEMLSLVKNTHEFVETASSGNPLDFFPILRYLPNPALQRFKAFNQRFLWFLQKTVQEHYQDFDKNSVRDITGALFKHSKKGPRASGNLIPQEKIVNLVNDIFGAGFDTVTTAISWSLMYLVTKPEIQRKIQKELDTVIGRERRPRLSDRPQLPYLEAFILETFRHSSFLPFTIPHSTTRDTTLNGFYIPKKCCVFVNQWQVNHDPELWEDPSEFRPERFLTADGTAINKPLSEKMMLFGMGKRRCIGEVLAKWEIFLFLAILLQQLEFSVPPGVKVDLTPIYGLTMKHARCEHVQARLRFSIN
Outline: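 Recombinant human CYP1A2 from insect cells, cell-free, fluorogenic substrate; read 0.5 h after dosing with loss of fluorescence signal indicating inhibition. Primary screen in duplicate at 10 uM, acetonitrile as negative control.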

[12] = target: Cytochrome P450 3A4 (Homo sapiens) (UniProt P08684); test: NVS_ADME_hCYP3A4: NovaScreen (NVS) CYP450-related Enzyme Activity (ADME) Assay for human CYP3A4 (AID 2283110; active means hit-call score of the fitted dose curve at least 0.9, where 1 is the maximum)
Cytochrome P450 3A4 (Homo sapiens), sequence (P08684 whole entry, looked up): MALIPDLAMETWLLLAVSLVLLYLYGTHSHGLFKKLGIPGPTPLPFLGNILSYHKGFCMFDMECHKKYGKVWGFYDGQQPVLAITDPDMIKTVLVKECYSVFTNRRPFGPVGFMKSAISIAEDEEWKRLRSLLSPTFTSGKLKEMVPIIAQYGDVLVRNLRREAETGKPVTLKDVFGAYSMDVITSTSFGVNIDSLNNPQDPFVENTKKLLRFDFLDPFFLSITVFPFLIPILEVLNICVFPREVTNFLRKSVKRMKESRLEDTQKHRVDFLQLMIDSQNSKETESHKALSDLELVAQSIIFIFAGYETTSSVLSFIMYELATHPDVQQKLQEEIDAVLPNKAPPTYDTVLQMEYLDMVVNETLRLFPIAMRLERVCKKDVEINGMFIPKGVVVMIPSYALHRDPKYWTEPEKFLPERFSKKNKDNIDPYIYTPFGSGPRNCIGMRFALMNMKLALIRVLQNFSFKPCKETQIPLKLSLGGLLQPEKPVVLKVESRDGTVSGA
Outline: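 Activity is derived from decreased fluorescence intensity relative to acetonitrile, measured 0.33 hour after dosing insect-cell-expressed CYP3A4 in a cell-free format. Screening used 10 uM in duplicate before concentration-response follow-up.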

[13] = target: Cytochrome P450 2C18 (Homo sapiens) (UniProt P33260); test: NVS_ADME_hCYP2C18: NovaScreen (NVS) CYP450-related Enzyme Activity (ADME) Assay for human CYP2C18 (AID 2283103)
Cytochrome P450 2C18 (Homo sapiens), sequence (P33260 whole entry, looked up): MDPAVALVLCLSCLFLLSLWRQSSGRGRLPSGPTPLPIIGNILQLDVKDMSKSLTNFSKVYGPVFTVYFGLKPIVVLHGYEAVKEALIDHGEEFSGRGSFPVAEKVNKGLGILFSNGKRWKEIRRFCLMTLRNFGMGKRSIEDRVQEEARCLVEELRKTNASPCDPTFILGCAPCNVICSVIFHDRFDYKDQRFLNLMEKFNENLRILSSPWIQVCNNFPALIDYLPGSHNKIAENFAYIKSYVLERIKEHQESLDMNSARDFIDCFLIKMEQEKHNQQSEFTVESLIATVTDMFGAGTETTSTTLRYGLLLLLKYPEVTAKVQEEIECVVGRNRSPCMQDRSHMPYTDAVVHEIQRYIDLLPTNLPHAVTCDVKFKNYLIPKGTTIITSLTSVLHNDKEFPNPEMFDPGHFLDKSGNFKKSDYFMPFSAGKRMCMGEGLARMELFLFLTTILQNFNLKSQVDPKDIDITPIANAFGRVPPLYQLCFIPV
Outline: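 Enzyme activity measured by fluorescence 0.5 h after compound addition, using recombinant CYP2C18 and a specific substrate. Actives from duplicate 10 uM screening were retested in concentration series (top 20 uM); acetonitrile served as negative baseline.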

[14] = target: human CYP2J2, CYP2J2 (gene 1573) (UniProt P51589); test: NVS_ADME_hCYP2J2: NovaScreen (NVS) CYP450-related Enzyme Activity (ADME) Assay for human CYP2J2 (AID 2283106; active means hit-call score of the fitted dose curve at least 0.9, where 1 is the maximum)
human CYP2J2, CYP2J2 (gene 1573), sequence (P51589 whole entry, looked up): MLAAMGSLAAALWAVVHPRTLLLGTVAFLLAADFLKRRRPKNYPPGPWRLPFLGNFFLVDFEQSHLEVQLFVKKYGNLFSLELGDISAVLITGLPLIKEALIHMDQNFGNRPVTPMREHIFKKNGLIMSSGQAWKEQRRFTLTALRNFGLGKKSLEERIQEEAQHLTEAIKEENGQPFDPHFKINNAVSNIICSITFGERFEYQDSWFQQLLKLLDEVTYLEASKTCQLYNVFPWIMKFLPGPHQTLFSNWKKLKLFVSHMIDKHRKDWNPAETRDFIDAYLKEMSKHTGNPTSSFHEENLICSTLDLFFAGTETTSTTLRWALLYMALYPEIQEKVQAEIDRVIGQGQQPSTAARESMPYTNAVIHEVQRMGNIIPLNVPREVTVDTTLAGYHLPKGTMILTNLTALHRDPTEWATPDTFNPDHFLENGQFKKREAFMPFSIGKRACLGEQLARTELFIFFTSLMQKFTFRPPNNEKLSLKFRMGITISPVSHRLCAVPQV
Outline: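 Chemicals were first tested at 10 uM in duplicate, and hits meeting criteria such as 30% inhibition were run in singleton concentration series with a 20 uM top concentration. Enzyme activity of recombinant CYP2J2 was measured by fluorescence after 1 h, relative to acetonitrile.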

[15] = target: human CYP2A6, CYP2A6 (gene 1548) (UniProt P11509); test: NVS_ADME_hCYP2A6: NovaScreen (NVS) CYP450-related Enzyme Activity (ADME) Assay for human CYP2A6 (AID 2283099; active means hit-call score of the fitted dose curve at least 0.9, where 1 is the maximum)
Outline: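 Recombinant human CYP2A6 expressed in insect cells, cell-free; fluorogenic substrate turnover read by fluorescence intensity 0.5 h after dosing. Primary screen 10 uM in duplicate, then concentration-response up to 20 uM; acetonitrile as negative control.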

[16] = target: human CYP19A1, CYP19A1 (gene 1588) (UniProt P11511); test: NVS_ADME_hCYP19A1: NovaScreen (NVS) CYP450-related Enzyme Activity (ADME) Assay for human CYP19A1 (AID 2283098; active means hit-call score of the fitted dose curve at least 0.9, where 1 is the maximum;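 further: potency for inhibitors seen as loss of fluorescent enzyme signal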)
human CYP19A1, CYP19A1 (gene 1588), sequence (P11511 whole entry, looked up): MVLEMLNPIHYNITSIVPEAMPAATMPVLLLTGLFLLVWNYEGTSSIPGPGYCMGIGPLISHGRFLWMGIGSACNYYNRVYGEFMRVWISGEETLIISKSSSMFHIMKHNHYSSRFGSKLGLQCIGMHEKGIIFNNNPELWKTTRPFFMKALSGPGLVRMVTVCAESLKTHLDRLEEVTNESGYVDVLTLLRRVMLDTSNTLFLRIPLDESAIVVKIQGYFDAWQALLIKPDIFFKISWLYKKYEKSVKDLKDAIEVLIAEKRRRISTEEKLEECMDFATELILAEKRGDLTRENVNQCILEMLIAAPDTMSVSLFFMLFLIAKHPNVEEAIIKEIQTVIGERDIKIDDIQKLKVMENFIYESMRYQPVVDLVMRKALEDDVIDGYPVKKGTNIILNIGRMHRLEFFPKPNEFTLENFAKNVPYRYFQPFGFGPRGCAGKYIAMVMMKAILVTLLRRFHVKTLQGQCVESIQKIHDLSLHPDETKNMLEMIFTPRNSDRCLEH
Outline: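 Compounds were first screened at 10 uM in duplicate against purified enzyme, with a fluorogenic substrate and fluorescence intensity detection after 0.5 h. Inhibition appears as reduced signal against acetonitrile control.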

[17] = target: human CYP1A1, CYP1A1 (gene 1543) (UniProt P04798); test: NVS_ADME_hCYP1A1: NovaScreen (NVS) CYP450-related Enzyme Activity (ADME) Assay for human CYP1A1 (AID 2283100; active means hit-call score of the fitted dose curve at least 0.9, where 1 is the maximum)
human CYP1A1, CYP1A1 (gene 1543), sequence (P04798 whole entry, looked up): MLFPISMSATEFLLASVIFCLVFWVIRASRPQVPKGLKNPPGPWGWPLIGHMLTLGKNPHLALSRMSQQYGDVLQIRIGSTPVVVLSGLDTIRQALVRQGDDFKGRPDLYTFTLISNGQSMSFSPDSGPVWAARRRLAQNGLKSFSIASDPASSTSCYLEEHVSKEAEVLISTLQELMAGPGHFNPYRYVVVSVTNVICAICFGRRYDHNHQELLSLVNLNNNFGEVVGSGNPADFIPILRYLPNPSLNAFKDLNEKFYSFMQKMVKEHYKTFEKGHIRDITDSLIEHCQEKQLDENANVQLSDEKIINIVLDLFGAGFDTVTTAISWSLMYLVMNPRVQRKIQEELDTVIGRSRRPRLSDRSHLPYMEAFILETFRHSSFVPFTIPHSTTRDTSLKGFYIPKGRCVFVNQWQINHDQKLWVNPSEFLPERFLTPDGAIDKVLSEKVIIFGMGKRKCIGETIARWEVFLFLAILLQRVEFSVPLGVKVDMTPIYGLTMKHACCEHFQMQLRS
Outline: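 Recombinant CYP1A1 with a fluorogenic substrate, cell-free, read 1 h after dosing; acetonitrile as negative control. Single-concentration screen at 10 uM in duplicate, then concentration-response up to 20 uM for chemicals meeting ~30% inhibition threshold.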

[18] = target: human CYP2B6, CYP2B6 (gene 1555) (UniProt P20813); test: NVS_ADME_hCYP2B6: NovaScreen (NVS) CYP450-related Enzyme Activity (ADME) Assay for human CYP2B6 (AID 2283101; active means hit-call score of the fitted dose curve at least 0.9, where 1 is the maximum)
human CYP2B6, CYP2B6 (gene 1555), sequence (P20813 whole entry, looked up): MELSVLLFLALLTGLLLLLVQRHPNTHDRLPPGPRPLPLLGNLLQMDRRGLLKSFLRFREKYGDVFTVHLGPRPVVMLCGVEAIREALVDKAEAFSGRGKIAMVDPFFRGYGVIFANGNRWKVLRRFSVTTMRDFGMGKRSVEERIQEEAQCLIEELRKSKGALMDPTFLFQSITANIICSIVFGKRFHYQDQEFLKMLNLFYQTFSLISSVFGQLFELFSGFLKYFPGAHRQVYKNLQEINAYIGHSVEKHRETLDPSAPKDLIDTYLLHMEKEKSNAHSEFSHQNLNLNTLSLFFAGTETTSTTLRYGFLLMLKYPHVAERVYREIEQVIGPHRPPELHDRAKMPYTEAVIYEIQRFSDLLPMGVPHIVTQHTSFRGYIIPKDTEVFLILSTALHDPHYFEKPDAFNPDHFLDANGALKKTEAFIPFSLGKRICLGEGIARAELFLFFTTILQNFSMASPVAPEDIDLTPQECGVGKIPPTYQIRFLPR
Outline: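 Cell-free recombinant enzyme assay with a fluorogenic substrate; fluorescence intensity read 1 hour after dosing. Loss of signal relative to acetonitrile negative control indicates inhibition. Primary screen run in duplicate at 10 uM, actives then tested in concentration series.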

Measured: AC50

E-selectin (Homo sapiens), sequence (P16581 whole entry, looked up): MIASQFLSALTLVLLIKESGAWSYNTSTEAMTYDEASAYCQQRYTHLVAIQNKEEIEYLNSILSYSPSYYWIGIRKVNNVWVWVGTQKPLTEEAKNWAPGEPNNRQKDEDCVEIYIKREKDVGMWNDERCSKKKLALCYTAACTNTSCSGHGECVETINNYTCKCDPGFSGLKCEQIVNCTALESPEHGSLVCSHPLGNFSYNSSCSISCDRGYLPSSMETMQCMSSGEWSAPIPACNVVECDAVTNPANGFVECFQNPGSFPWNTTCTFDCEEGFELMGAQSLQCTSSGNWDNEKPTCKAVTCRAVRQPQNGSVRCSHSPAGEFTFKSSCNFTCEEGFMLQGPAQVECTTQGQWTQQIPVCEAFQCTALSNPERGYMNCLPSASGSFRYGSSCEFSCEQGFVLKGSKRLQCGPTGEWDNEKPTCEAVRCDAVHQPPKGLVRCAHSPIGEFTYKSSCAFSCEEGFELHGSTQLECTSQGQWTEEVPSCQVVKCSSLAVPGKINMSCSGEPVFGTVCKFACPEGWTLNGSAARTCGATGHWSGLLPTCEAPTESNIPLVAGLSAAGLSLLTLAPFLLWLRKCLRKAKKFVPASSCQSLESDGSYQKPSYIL

O=C(O)C(Cl)(Cl)Cl
inactive: [1] | [2] | [3] | [4] | [5] | [6] | [7] | [8]

COP(=S)(OC)Oc1ccc(S(=O)(=O)N(C)C)cc1
inactive: [1] | [2] | [3] | [4] | [5] | [6] | [7] | [8]
active: [9] 77.9 nM | [10] 190 nM

NC(=O)O
inactive: [1] | [2] | [3] | [4] | [5] | [6] | [7] | [8]

Cn1sc(Cl)cc1=O
inactive: [4] | [8] | [11]
active: [1] 26.4 µM | [2] 30.7 µM | [3] 20 µM | [5] 16.9 µM | [6] 20 µM | [7] 6.46 µM | [12] 2.77 µM | [10] 5770 nM

COP(=S)(OC)Oc1ccc(Sc2ccc(OP(=S)(OC)OC)cc2)cc1
active: [1] 13.6 µM | [2] 26.9 µM | [6] 9.59 µM | [7] 28.8 µM | [11] 7.61 µM | [13] 5.83 µM | [14] 3.3 µM | [9] 505 nM and 5.52 µM | [10] 4.32 µM and 1.06 µM
inactive: [4] | [5] | [8]

COP(=S)(OC)Oc1c(Cl)cc(C)cc1Cl
inactive: [1] | [2] | [4] | [5] | [6] | [8]
active: [7] 31.6 µM

O=[N+]([O-])c1ccc(O)c([N+](=O)[O-])c1
inactive: [1] | [2] | [4] | [5] | [6] | [7] | [8] | [15]

Clc1ccc(C2(Cn3cncn3)CC(Br)CO2)c(Cl)c1 (stereo unspecified)
active: [16] 5.55 µM | [18] 1.16 µM | [13] 6.47 µM | [9] 6630 nM | [12] 2 µM | [10] 243 nM
inactive: [17]
